This is an account of results in publication PMC4336329 (PLoS ONE, 2015).

The campaign covered roughly 310,000 compounds. About 14,000 (4.5%) showed an effect of 50% or more. The effect is printed as a negative number. Shown is part of a subset that was picked to be rich in strong results.
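Note: peak tail current of the secondary pulse compared with the same well before compound.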

The target of the experiment is human ether-à-go-go-related gene (hERG) potassium channel (human, UniProt Q12809). Kind of experiment: primary screen, population patch clamp on CHO cells stably expressing hERG; higher = less effect of the substance.
human ether-à-go-go-related gene (hERG) potassium channel, sequence (Q12809 whole entry, looked up): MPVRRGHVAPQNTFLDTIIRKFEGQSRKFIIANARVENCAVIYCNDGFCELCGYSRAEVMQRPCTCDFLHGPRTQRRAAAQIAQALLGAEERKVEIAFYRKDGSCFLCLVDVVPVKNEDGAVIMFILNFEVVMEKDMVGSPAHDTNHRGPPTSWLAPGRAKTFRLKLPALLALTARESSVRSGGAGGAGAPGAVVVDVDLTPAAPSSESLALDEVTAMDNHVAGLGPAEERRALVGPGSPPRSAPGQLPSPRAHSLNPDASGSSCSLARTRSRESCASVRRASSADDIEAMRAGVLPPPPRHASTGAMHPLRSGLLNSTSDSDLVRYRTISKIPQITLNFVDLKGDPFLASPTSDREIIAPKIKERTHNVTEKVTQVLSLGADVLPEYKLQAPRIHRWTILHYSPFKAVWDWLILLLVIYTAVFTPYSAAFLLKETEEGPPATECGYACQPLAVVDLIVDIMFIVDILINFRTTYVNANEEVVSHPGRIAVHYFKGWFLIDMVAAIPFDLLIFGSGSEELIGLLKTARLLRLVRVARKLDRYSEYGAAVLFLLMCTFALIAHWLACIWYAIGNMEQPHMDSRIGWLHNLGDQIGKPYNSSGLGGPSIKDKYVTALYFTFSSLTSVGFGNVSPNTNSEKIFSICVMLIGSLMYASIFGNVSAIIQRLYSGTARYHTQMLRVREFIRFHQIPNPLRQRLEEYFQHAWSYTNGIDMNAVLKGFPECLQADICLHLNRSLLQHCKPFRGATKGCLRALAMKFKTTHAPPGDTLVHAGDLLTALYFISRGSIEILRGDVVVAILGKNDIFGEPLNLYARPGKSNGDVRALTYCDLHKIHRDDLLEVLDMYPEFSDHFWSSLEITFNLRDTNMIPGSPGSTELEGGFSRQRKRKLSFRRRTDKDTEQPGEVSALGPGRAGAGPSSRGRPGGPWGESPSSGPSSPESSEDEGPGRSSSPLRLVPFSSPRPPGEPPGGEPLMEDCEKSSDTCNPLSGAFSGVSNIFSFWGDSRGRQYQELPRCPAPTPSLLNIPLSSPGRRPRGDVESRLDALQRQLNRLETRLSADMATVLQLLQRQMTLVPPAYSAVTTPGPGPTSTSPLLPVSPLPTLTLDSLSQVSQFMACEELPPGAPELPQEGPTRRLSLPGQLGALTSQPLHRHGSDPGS
In the case of `Clc1ccc(SCCCCN2CCNCC2)cc1.O=C(O)C(=O)O`, the “hERG current change (%, negative = inhibition) at 10uM” value was -48.7%.

Regarding `COc1ccc(NC(=O)c2cc3ccccc3o/c2=N\NS(=O)(=O)c2ccc(C)cc2)cc1`, the “hERG current change (%, negative = inhibition) at 10uM” value was -13.6%.

For `COC(=O)c1ccc(C(=O)OC)c(NC(=O)CN(c2ccc3c(c2)OCO3)S(C)(=O)=O)c1`, the “hERG current change (%, negative = inhibition) at 10uM” value is -21.1%.

Turning to `O=C(NCCN1CCOCC1)c1ccc(Cl)c(Cl)c1`, the “hERG current change (%, negative = inhibition) at 10uM” value is -2.39%.

For `COC(=O)CCCC1=CC2=CC(=O)C(C)(OC(=O)c3cccs3)C(=O)C2=CN1CCc1c[nH]c2ccccc12` (stereo not shown), the “hERG current change (%, negative = inhibition) at 10uM” value was determined as 15%.

With `COc1ccc(NC(=O)[C@@H]2CCCN2C(=O)c2cccs2)cc1S(=O)(=O)N1CCCCC1`, the “hERG current change (%, negative = inhibition) at 10uM” value is recorded as -6.06%.

As to `CCC1(c2ccccc2)NC(=O)N(CC(=O)Nc2ccccc2C(=O)NC2CCCC2)C1=O` (stereo not shown), the “hERG current change (%, negative = inhibition) at 10uM” value is recorded as -53.8%.

As for `CCN(CC)c1ccc2cc(-c3nc4ccccc4n3C)c(=O)oc2c1`, the “hERG current change (%, negative = inhibition) at 10uM” value is reported as 22.9%.

Turning to `Cc1ccc(C(=O)NCCN2CCOCC2)cc1S(=O)(=O)N1CCCCC1`, the “hERG current change (%, negative = inhibition) at 10uM” value was -20.7%.

For the compound `Cc1nnc(-c2cnn(C)c2N)n1Cc1ccc2c(c1)OCO2`, the “hERG current change (%, negative = inhibition) at 10uM” value was 5.96%.

Consider `COc1ccc(N(CC(=O)Nc2cc(Cl)ccc2C)S(=O)(=O)c2c(C)noc2C)cc1`, for which the “hERG current change (%, negative = inhibition) at 10uM” value was 16.7%.

Consider `Cc1ccc(C(=O)Nc2nc3ccc(S(C)(=O)=O)cc3s2)o1`, for which the “hERG current change (%, negative = inhibition) at 10uM” value is listed as -0.566%.

Consider `CC(C)(C)n1nnnc1C(c1cccc(C#N)c1)N1CCCCCC1` (stereo not shown), for which the “hERG current change (%, negative = inhibition) at 10uM” value is listed as -4.75%.

In the case of `Cc1ccc2nc(N(CCCN(C)C)C(=O)c3ccc(S(=O)(=O)N(C)C)cc3)sc2c1.Cl`, the “hERG current change (%, negative = inhibition) at 10uM” value was -42.1%.

On to `CC(C)c1ccc(NC(=O)C2CCN(C(=O)[C@@H]3Cc4ccccc4CN3)CC2)cc1`, for which the “hERG current change (%, negative = inhibition) at 10uM” value is reported as -67.4%.

Consider `c1ccc2nc(N3CCOCC3)c(N3CCOCC3)nc2c1`, for which the “hERG current change (%, negative = inhibition) at 10uM” value is reported as -1.12%.

Regarding `O=C(NCCSCc1ccccc1)c1ccc(Cl)c(S(=O)(=O)N2CCOCC2)c1`, the “hERG current change (%, negative = inhibition) at 10uM” value is recorded as -50%.

For `COCCCNS(=O)(=O)c1ccc2c(c1)OCCO2`, the “hERG current change (%, negative = inhibition) at 10uM” value was 6.53%.

Take `O=C(CN1CCC(NC(=O)Cc2ccccc2)CC1)Nc1ccccc1Br`: the “hERG current change (%, negative = inhibition) at 10uM” value was -29.2%.

As to `Cc1nn(C)c(C)c1S(=O)(=O)N(CC(=O)NCCCN1CCC(C)CC1)c1ccc(C(C)C)cc1`, the “hERG current change (%, negative = inhibition) at 10uM” value is -64.7%.

With `CCN(CC)CCC(c1cc(OC)c(OC)c(OC)c1)c1c(OC)cc(OC)c2c(-c3ccccc3)cc(=O)oc12` (stereo not shown), the “hERG current change (%, negative = inhibition) at 10uM” value came to -16.8%.

Consider `CCOC(=O)C1(CCCc2ccccc2)CCN(Cc2cnn(C)c2)CC1`, for which the “hERG current change (%, negative = inhibition) at 10uM” value is -71.6%.

As for `CCC(=O)c1ccc(N2CCN(C(=O)c3cccs3)CC2)c(F)c1`, the “hERG current change (%, negative = inhibition) at 10uM” value was -51.6%.

For `COc1ccccc1CCNC(=O)c1cnn2c(C(F)F)cc(C)nc12`, the “hERG current change (%, negative = inhibition) at 10uM” value was -33.6%.

On to `O=C(CN(Cc1ccccc1)S(=O)(=O)c1ccc(F)cc1)NCc1cccnc1`, for which the “hERG current change (%, negative = inhibition) at 10uM” value was -57.8%.

Consider `O=C1CC(C(=O)N2CCOCC2)C2(CCCCC2)O1` (stereo not shown), for which the “hERG current change (%, negative = inhibition) at 10uM” value was found to be 17.8%.

Regarding `CCOc1ccc(NC(=O)c2cccc3c2C(=O)N(Cc2cccnc2)C3)cc1`, the “hERG current change (%, negative = inhibition) at 10uM” value came out at -22%.

For the compound `O=C(O)c1ccccc1OC(=O)C12CC3CC(CC(C3)C1)C2`, the “hERG current change (%, negative = inhibition) at 10uM” value is reported as 18.1%.

With `O=C(COC(=O)CNC(=O)c1ccc(Cl)cc1)Nc1ncc(C(F)(F)F)cc1Cl`, the “hERG current change (%, negative = inhibition) at 10uM” value is reported as -31.8%.

Take `CC(c1ccccc1)C1C(C#N)=C(N)OC2=C1C(=O)CC(C)(C)C2` (stereo not shown): the “hERG current change (%, negative = inhibition) at 10uM” value is -56.9%.

Take `COC(=O)C(NNc1ccccc1C)(NC(=O)c1ccc(F)cc1)C(F)(F)F` (stereo not shown): the “hERG current change (%, negative = inhibition) at 10uM” value is recorded as -1.2%.

Consider `O=C(CN1CCCC1)Nc1cc(C(F)(F)F)ccc1Cl`, for which the “hERG current change (%, negative = inhibition) at 10uM” value is listed as 2.22%.

Consider `CCn1cc(C(=O)NCCCN2CC(C)CC(C)C2)c(=O)c2cc(S(=O)(=O)N(C)C3CCCCC3)ccc21` (stereo not shown), for which the “hERG current change (%, negative = inhibition) at 10uM” value is -84.3%.

Regarding `COC(=O)c1nnn(CC(=O)NC(=O)Nc2cccc(Cl)c2C)c1C(=O)OC`, the “hERG current change (%, negative = inhibition) at 10uM” value is given as -0.536%.

Take `CCCc1nc(SCC(=O)Nc2nnc(SCC)s2)c2c(=O)n(C)c(=O)n(C)c2n1`: the “hERG current change (%, negative = inhibition) at 10uM” value is given as 3.68%.

In the case of `O=C(O)CCN1c2ccccc2Sc2ccccc21`, the “hERG current change (%, negative = inhibition) at 10uM” value was found to be 16.5%.

For `Clc1ccc(N2CCN(/N=C/c3cccnc3)CC2)cc1`, the “hERG current change (%, negative = inhibition) at 10uM” value was found to be -1.21%.

Take `COc1ccc(Cc2nnc(Nc3ccccc3)s2)cc1Br`: the “hERG current change (%, negative = inhibition) at 10uM” value was 13.9%.

On to `O=S(=O)(NC1CCCCC1Sc1ncccn1)c1ccccc1` (stereo not shown), for which the “hERG current change (%, negative = inhibition) at 10uM” value is given as -5.72%.

Regarding `CCCCNCCOc1ccccc1-c1ccccc1.O=C(O)C(=O)O`, the “hERG current change (%, negative = inhibition) at 10uM” value came out at -28.2%.

In the case of `Cc1c(NC(=O)COC(=O)CSc2ccc(C(N)=O)cc2[N+](=O)[O-])c(=O)n(-c2ccccc2)n1C`, the “hERG current change (%, negative = inhibition) at 10uM” value is reported as 23.1%.

Turning to `Cc1csc(NC(=O)c2cccs2)n1`, the “hERG current change (%, negative = inhibition) at 10uM” value turned out to be -1.76%.

For `O=C(NCCOc1ccc(Cl)cc1)C1CC(=O)N(c2ccc(F)cc2)C1` (stereo not shown), the “hERG current change (%, negative = inhibition) at 10uM” value was -69.4%.

As for `CCn1c(SCC(=O)Nc2ccc3c(c2)OCCO3)nnc1-c1ccccn1`, the “hERG current change (%, negative = inhibition) at 10uM” value is -16.1%.

As for `COc1cccc(CC2(CO)CCN(Cc3cccn3-c3cccnc3)CC2)c1`, the “hERG current change (%, negative = inhibition) at 10uM” value is -47.7%.

For the compound `O=c1c2cc(NC(=S)NCc3ccccn3)ccc2nc2n1CCCCC2`, the “hERG current change (%, negative = inhibition) at 10uM” value is given as -6.42%.
